Source: PubChem BioAssay
The full list was thinned out, with hits kept by preference.
Dicer processing: inhibitors of Dicer pre-microRNA processing, primary screen, biochemical, cat-ELCCA, chemiluminescence; Endoribonuclease Dicer (Homo sapiens), Q9UPY3; cat-ELCCA pre-miR-21 Dicer processing; active compounds read high; z-score at 25 µM; hit rate 6% among 47,000; AID 1347074, 2019; in the data active = z-score above about 3, passing the limit was not always enough;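 note: higher signal means more uncleaved substrate so more Dicer inhibition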
Numbers stand for hits; i = inactive.

SMILES	Dicer processing
COc1cccc(CN2CCN(Cc3ccc4c(c3)OCO4)CC2)c1OC	3.5
C#CCOc1ccc2c(C)cc(=O)oc2c1	i
O=S(=O)(Oc1ncccc1C(F)(F)F)c1ccc(C(F)(F)F)cc1	i
CC12CN3CC(C)(CN(C1)C3c1ccc(Cl)cc1)C2 (centres undefined)	5.1
Oc1c(CN2CCOCC2)cc(Br)c2cccnc12	i
N#Cc1ccc2nc3c(nc2c1)CCCC3	i
O=C(CCSc1nc(-c2ccc3c(c2)OCO3)cc(C(F)(F)F)n1)N1CCOCC1	i
CC(C)(C)c1ccc(C(=O)c2ncc[nH]2)cc1	i
Cc1cccc(NC(c2cccc(O)c2)c2ccc3ccc(C)nc3c2O)n1 (centres undefined)	i
CC1=C(C(=O)OC(C)C)C(c2sccc2C)n2c(nc3ccccc32)N1 (centres undefined)	3.52
CCN1C(=O)C(O)(CC(=O)c2ccncc2)c2ccccc21 (centres undefined)	i
Cc1cc(C)c2c(n1)sc1c(=O)n(/N=C/c3ccc(Cl)cc3Cl)nnc12	i
COC(=O)c1cc(=O)n(-c2ccccc2C(F)(F)F)[nH]1	3.2
COc1ccc(-c2nc(-c3cccnc3)no2)cc1	i
CC(C)Cc1ccc(C(C)C(=O)O/N=C(\N)c2ccc(C(F)(F)F)cc2)cc1 (centres undefined)	3.19
CCOc1ccccc1OCCCCCCc1c(C)n[nH]c1C	i
O=C(NC(=S)N1CCc2ccccc21)c1cncc(C#Cc2ccccc2)c1	3.8
Cc1ccccc1Cn1c(-c2cncs2)nc2ccccc21	i
Cn1ccnc1SCc1nccn1Cc1ccc(Cl)cc1	i
O=C1CCCN1c1ccc(S(=O)(=O)Oc2ccccc2Cl)cc1	i
Nc1c(C(=O)O)sc2nc(-c3ccccc3)cc(C(F)(F)F)c12	i
CCOc1cc(C2c3c(oc4ccccc4c3=O)C(=O)N2c2nccs2)ccc1O (centres undefined)	i
O=C(O)c1cccc(S(=O)(=O)Nc2ccc3oc(=O)sc3c2)c1	i
CCCC1Cc2nc3sc(C(=O)OCC)c(N)c3cc2CO1 (centres undefined)	i
C=CCN1C(=O)C(O)(CC(=O)c2ccccc2)c2ccccc21 (centres undefined)	i
SMILES	Dicer processing
Cc1ccc(CSc2nccc(=O)[nH]2)cc1	i
Cc1ccc(S(=O)(=O)NNC(=S)Nc2ccc(Cl)cc2)cc1	6.1
Cc1cccc(Nc2ncncc2C#N)c1C	3.7
CS(=O)(=O)N1CCn2c1nc1ccccc12	i
CCCCN1Cc2c(n(CC(=O)c3ccc(C#N)cc3)c3cc(-c4ccccc4)nn3c2=O)C1=O	i
COC(=O)[C@H]1OC(O)[C@H](O)[C@@H](O)[C@H]1O (some centres undefined)	5.8
CC(=O)OCC1=C(C(=O)O)N2C(=O)[C@@H](NC(=O)Cc3cccs3)[C@H]2SC1	i
COC(=O)C1=C(C)NC2=C(C(=O)CC(c3ccccc3)C2)C1c1ccccc1OC(C)C (centres undefined)	i
CC(C)Nc1cc(C(F)(F)F)c(C(=O)Nc2ccc(Cl)cc2Cl)cn1	i
CSc1nc(N)n(-c2cc(C(F)(F)F)cc(C(F)(F)F)c2)n1	i
COc1ccc(CNc2nc3ccccc3n2CCN2CCOCC2)c(OC)c1	3.5
Cc1cc(C)cc(NC(=O)Oc2ccccc2N2CCCCC2)c1	i
COc1ccc(-c2nc(-c3cc4ccccc4[nH]c3=O)no2)cc1OC	i
Cc1cc(C)c2c(N)c(C(=O)NCc3ccco3)sc2n1	i
COc1ccc(C2CC(=O)C3=C(C2)Nc2ccccc2NC3c2ccc(O)cc2)cc1 (centres undefined)	i
COc1ccc(Sc2ccc(C)cc2)c([N+](=O)[O-])c1	i
Nc1ccccc1CC(c1c[nH]c2ccccc12)c1c[nH]c2ccccc12	4.75
C[C@H](CCC(=O)O)[C@H]1CC[C@H]2[C@@H]3CC[C@@H]4C[C@H](O)CC[C@]4(C)[C@H]3CC[C@]12C	i
CCOC(=O)COc1nc(-c2ccc(C)cc2)cc(-c2ccco2)c1C#N	i
Cc1ccc2nc(Cc3ccc(N)cc3)[nH]c2c1	i
COc1ccc(C2CC(=O)C3=C(C2)Nc2ccccc2NC3c2cccc3ccccc23)cc1 (centres undefined)	i
Cc1cc(NC(=O)c2ccc(Cl)cc2)n(-c2ccccc2)n1	i
COc1cccc(C2C(C(=O)OCc3ccccc3)=C(C)NC3=C2C(=O)CC(C)(C)C3)c1OC (centres undefined)	i
CCOc1ccc(-n2cnnn2)cc1	i
COc1ccc(Nc2oc(-c3ccc(F)cc3)nc2C#N)cc1	i
SMILES	Dicer processing
Cc1nn2c3cc(N4CCCC4)ccc3nc2c2ccccc12	i
CCN1C(=O)C(O)(CC(=O)c2c(C)cc(C)cc2C)c2ccccc21 (centres undefined)	3.5
Cc1cc(S(=O)(=O)NN(C)c2cccc(Cl)c2C#N)cc(C)c1F	i
FC(F)(F)c1c2c(nc3cc(-c4ccc(Cl)cc4)nn13)-c1ccccc1C2	i
CCOC(=O)c1sc(N(NC(=O)c2ccccc2Cl)C(=O)c2ccccc2Cl)c2c1CC(C)(C)CC2=O	i
CCOC(=O)C1=C(C)NC2=C(C(=O)c3ccccc32)C1c1cc(Br)c(OCC)c(OC)c1 (centres undefined)	i
CN=C1NC(=O)CC(C(=O)Nc2cc(C(=O)OC)cc(C(=O)OC)c2)S1 (centres undefined)	i
CS(=O)(=O)c1ccc2nc(N)sc2c1	i
Clc1cccc(Cl)c1/C=C/c1ccn[nH]1	i
CCOC(=O)c1c(CN(C)C)n(C)c2cc(Br)c(O)c(CN(C)C)c12	i
Cc1ccc(S(=O)(=O)NNC(=S)Nc2ccccc2C(C)C)cc1	i
CCOc1ccc(Br)cc1C1C(C(N)=O)=C(C)Nc2nnnn21 (centres undefined)	i
N#C/C(=C\c1ccc(Cl)cc1)S(=O)(=O)Cc1ccco1	i
